# Measurements published in PubChem BioAssay.
# Active and inactive are the calls of the source.
# Experiments:
# [1] = biological target: Albumin (Bos taurus) (UniProt P02769); assay: compounds binding labelled BSA control protein – biochemical, small-molecule microarray, Alexa647 label, 635/667 nm fluorescence, artefact control for SMM control protein annotation, profiling panel (AID 1118); conditions: BSA-A647 binding, fluorescence 635 nm, higher = more signal;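 further: score merges 667 nm emission intensity and signal-to-noise per printed compound spot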
# Albumin (Bos taurus), sequence (P02769 whole entry, looked up): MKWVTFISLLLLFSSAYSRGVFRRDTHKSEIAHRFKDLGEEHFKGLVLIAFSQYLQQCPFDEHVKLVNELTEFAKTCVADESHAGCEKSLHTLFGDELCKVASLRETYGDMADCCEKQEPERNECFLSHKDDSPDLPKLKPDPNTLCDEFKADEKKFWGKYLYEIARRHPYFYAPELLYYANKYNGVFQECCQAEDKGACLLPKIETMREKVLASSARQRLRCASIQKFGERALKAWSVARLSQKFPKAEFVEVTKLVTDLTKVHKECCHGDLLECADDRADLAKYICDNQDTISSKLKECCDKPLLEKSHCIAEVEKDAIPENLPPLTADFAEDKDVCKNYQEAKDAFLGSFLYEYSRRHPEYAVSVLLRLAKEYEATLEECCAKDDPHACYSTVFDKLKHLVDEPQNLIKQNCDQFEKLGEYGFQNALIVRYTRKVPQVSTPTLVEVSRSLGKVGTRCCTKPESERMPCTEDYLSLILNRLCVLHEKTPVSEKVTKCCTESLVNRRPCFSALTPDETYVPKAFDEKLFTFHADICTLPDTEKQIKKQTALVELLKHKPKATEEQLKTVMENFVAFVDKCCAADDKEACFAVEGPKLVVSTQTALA
# [2] = probe aXIP binding to arrayed compounds – biochemical, NeuroSMM set, 635/667 nm fluorescence, primary screen (AID 1119); conditions: small-molecule microarray, higher = more signal, called active from +8 up or from −8 down;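 further: probe is the protein aXip251-270 applied at 1 µg/mL to compound-printed slides; binding of probe to printed compounds measured as 667 nm fluorescence plus signal to noise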
# [3] = probe aNOTCH3 binding on compound microarray – biochemical, small-molecule microarray, 635/667 nm fluorescence, primary screen (AID 1120); conditions: higher = more signal;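 further: probe is a biotin-tagged antibody raised against NOTCH3 rather than NOTCH3 protein; score merges spot fluorescence near 667 nm with spot signal to noise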
# [4] = probe aNOTCH2 binding on compound microarray – biochemical, small-molecule microarray, 635/667 nm fluorescence, primary screen (AID 1121); conditions: higher = more signal;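 further: score merges feature fluorescence read at 667 nm with its signal to noise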
# [5] = biological target: Carbonic anhydrase 2 (Homo sapiens) (UniProt P00918); assay: compounds binding carbonic anhydrase 2 – biochemical, small-molecule microarray, Alexa647-labelled CAII, profiling panel (AID 1122); conditions: CAII-A647 binding fluorescence, higher = more signal
# [6] = COS7 lysate on small-molecule microarray, probe aHis, 635 nm (AID 1123); conditions: COS7 cell lysate, fluorescence, higher = more signal;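 further: z-score combines 667nm fluorescence intensity with signal-to-noise per printed compound spot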
# [7] = probe aLAP1 signal on lysate-treated microarray – cell lysate, small-molecule microarray, COS7 lysate, primary screen (AID 1124); conditions: probe aLAP1, fluorescence, higher = more signal;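 further: lysate comes from COS7 cells expressing LAP1 and is applied at 0.3 µg/mL; score merges spot fluorescence near 667 nm with signal-to-noise over triplicate slides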
# [8] = tested on: Sam68 (KHDRBS1); assay: compounds binding KHDRBS1 protein – biochemical, small-molecule microarray, 635 nm fluorescence, primary screen (AID 1125); conditions: higher = more signal;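 further: score merges 667 nm channel intensity with signal to noise over triplicate slides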
# [9] = tested on: Chordin-like protein 2 (CHRDL2); assay: compounds binding chordin-like 2 – biochemical, small-molecule microarray, 635 nm fluorescence, primary screen (AID 1126); conditions: fluorescence 635 nm, higher = more signal;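 further: printed compound slides probed with Chrdl2 protein at 4 µg/mL for 1 h at 4 C; score merges 667 nm emission intensity with signal to noise over three replicate slides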
# [10] = biological target: Concanavalin-A (Canavalia ensiformis) (UniProt P02866); assay: compounds binding concanavalin A lectin – biochemical, small-molecule microarray, Alexa647 label, 635 nm, artefact control for SMM control protein annotation, primary screen (AID 1127); conditions: ConA-A647 binding fluorescence, higher = more signal;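 further: z combines 667 nm emission intensity with signal-to-noise across three replicate slides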
# Concanavalin-A (Canavalia ensiformis), sequence (P02866 whole entry, looked up): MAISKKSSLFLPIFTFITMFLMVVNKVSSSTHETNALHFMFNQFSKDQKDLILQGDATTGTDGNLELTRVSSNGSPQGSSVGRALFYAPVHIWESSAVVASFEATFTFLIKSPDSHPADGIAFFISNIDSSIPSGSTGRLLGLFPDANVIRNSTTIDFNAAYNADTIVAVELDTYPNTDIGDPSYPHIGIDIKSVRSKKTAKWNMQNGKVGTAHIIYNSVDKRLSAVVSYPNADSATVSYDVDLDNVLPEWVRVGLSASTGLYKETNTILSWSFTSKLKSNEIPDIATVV
Compound,composite z-score [1],composite Z-score [2],composite z-score [3],composite z-score [4],composite z-score [5],composite z-score [6],composite z-score [7],composite z-score [8],composite z-score [9],composite z-score [10]
COC(=O)[C@@]1(Cc2ccc(OC)cc2)[C@H]2c3cc(C(=O)N4CCCC4)n(CCSCCO)c3C[C@H]2CN1C(=O)c1ccccc1,0.905,0.228 (inactive),0.211,0.0312,0.678,3.24,0.247,0.657,-0.633,0.941
C[C@H]1C2[C@H](Cc3ccccc3)NC(=O)[C@]23C(=O)NCC(=O)N2CCC[C@H]2C(=O)NC/C=C/CCC/C=C/C3[C@@H]2O[C@]12C (stereo not given in full),-0.677,-0.695 (inactive),-0.136,-0.179,-0.17,-0.18,0.053,-1.51,-0.143,-1.27
COC(=O)C(CC#Cc1ccc2c(c1)[C@]1(C(=O)N2)[C@H](c2ccc(O)cc2)N2[C@H](c3ccccc3)[C@H](c3ccccc3)OC(=O)[C@H]2[C@@H]1C(=O)N1CCN(c2ncccn2)CC1)C(=O)OC,0.518,0.471 (inactive),0.166,0.0669,0.476,2.47,0.415,1.28,0.0801,1.11
CCCCC(=C=CC[C@@H](O)c1cccc(OCCO)c1)C[C@@H](O)c1ccccn1,0.416,0.216 (inactive),-0.0881,-0.172,0.7,0.617,0.651,1.29,0.263,0.664
CCCC=C(CCC)[C@@H](NC(=O)OCC(C)C)c1ccccc1,0.923,-0.254 (inactive),1.03,-0.0141,0.611,1.6,-0.182,1.31,-1.42,1.1
COc1ccccc1CN1C(=O)c2ccccc2[C@@]2(Cc3ccccc3N(CCCN(C)C)C2=O)[C@@H]1c1ccc(CO)cc1,-0.909,0.027 (inactive),-0.0797,0.0687,-0.271,0.5,-0.0231,-0.204,1.27,0.417
COc1cc2c(cc1O)C(c1cccs1)N(Cc1ccc([N+](=O)[O-])o1)CC2 (stereo not given),0.878,3.03 (inactive),0.029,0.12,0.876,1.35,1.08,0.0376,-0.57,0.364
COCC(=C=CC[C@H](O)c1ccccc1OCCO)CCO,0.003,-0.325 (inactive),-0.0048,-0.0475,0.774,0.969,0.162,0.853,-0.546,0.298
C=C(/C(=C/C[C@H](OC(C)=O)c1ccc(OCCO)cc1)c1cc(C(=O)OC)ccc1OC)C(C)C,0.322,0.218 (inactive),0.0562,-0.0666,0.767,1.73,-0.144,1.31,0.305,0.883
CN1C(=O)C2C=CC(C(O)c3c(F)cccc3Cl)N(NC(=O)OC(C)(C)C)C2C1=O (stereo not given),0.972,2.18 (inactive),-0.0362,0.109,0.572,2.75,0.67,1.22,-0.729,0.918
COc1cc(OC)c(C(O)C2C=CC3C(=O)NC(=O)C3N2Nc2ccccn2)cc1Br (stereo not given),-0.257,0.172 (inactive),-0.0026,-0.0598,0.819,0.973,0.487,0.755,1.02,0.747
C=C(CCCC)C(=O)CC[C@H](OC(=O)c1cccnc1)c1ccc(OCCO)cc1,0.0514,0.197 (inactive),-0.0076,-0.14,0.72,-0.0099,0.022,0.567,0.191,-0.421
CN1C(=O)C2C=CC(C(O)C=Cc3ccc([N+](=O)[O-])cc3)N(Nc3ccccc3)C2C1=O (stereo not given),0.988,0.268 (inactive),0.255,-0.0894,0.624,1.21,0.19,1.3,0.674,0.988
COCCCNC(=O)[C@@]1(Cc2ccccc2CN=[N+]=[N-])N=C(c2ccc(OCCCO)cc2)O[C@H]1c1ccccc1CN=[N+]=[N-],1.02,0.585 (inactive),0.459,-0.0438,0.594,2.58,0.574,1.29,-1.13,0.972
COC(=O)[C@@]1(Cc2ccccc2)[C@H]2c3cc(C(=O)N4CCCC4)n(Cc4c(CO)[nH]cc(C)c4=O)c3C[C@H]2CN1C(=O)c1ccccc1,0.677,-0.0461 (inactive),0.0076,0.154,0.701,2.64,1.32,0.109,-0.174,0.0417
C[N+](C)(C)CCCC[C@@H]1NC(=O)[C@@H]2C[C@H](C(=O)NCCCCCCNC(=O)CS)[C@H](c3ccc(O)cc3)N2C1=O,0.303,0.0896 (inactive),-0.443,-0.115,0.82,0.443,0.596,-0.731,-0.377,0.871
NC(=O)[C@@]1(Cc2ccccc2)N=C(c2ccc(OCCCO)cc2)O[C@H]1c1ccccc1,0.852,0.546 (inactive),0.0276,0.0247,0.721,3.05,0.593,0.572,-0.643,0.737
CO[C@H]1O[C@H](CO)[C@@H](OC(=O)Nc2cccc(F)c2)[C@H](OC(=O)Nc2ccccc2)[C@H]1OC(=O)Nc1ccccc1,-0.225,0.0063 (inactive),0.146,-0.0664,0.65,1.24,0.168,1.29,0.323,0.899
CCOC(=O)C[C@H]1[C@H](OC(=O)c2cc3ccccc3oc2=O)[C@@H](NC(=O)CC(C)C)c2cc(OCCCO)ccc2N1C(=O)c1ccccc1,0.793,-0.081 (inactive),-0.0044,-0.14,0.308,0.614,0.139,1.21,0.202,0.298
COc1cc(CO)cc(I)c1O[C@H]1C=C(C(=O)NCCO)C[C@@H](NC[C@@H]2CCCO2)[C@@H]1O,0.0917,-0.791 (inactive),0.105,-0.14,-0.0877,-0.0856,0.696,1.16,0.0292,0.0446
O=C1OCC=C[C@H]2OC34C=CCN(CCN5CCOCC5)C(=O)[C@H]3N(CCO)C(=O)[C@@H]4[C@@H]12 (stereo not given in full),-0.263,0.198 (inactive),-0.0221,-0.208,0.764,-0.214,-0.194,0.457,0.0881,0.575
CCOc1cc(C(O)C2C=CC3C(=O)N(c4ccccc4)C(=O)C3N2Nc2ccc(C(C)C)cc2)ccc1O (stereo not given),0.925,0.203 (inactive),0.15,-0.0274,0.79,2.63,0.33,1.29,0.161,1.09
COc1ccc([C@H]2C[C@H]3C(Br)=C[C@@]2(CO)C(=O)[C@]32CO2)cc1,-0.613,-0.0805 (inactive),-0.103,-0.0684,0.0574,-0.128,0.289,-0.318,0.282,0.178
[N-]=[N+]=NCc1ccccc1[C@@H]1OC(c2ccc(OCCCO)cc2)=N[C@]1(CCS(=O)(=O)c1ccccc1)C(N)=O,0.0943,0.466 (inactive),0.369,0.0703,0.637,3.29,0.247,1.28,1.1,0.971
C=C(CCCC)/C(=C/C[C@@H](OC(C)=O)c1ccccc1OCCO)c1cc(C(=O)OC)ccc1OC,0.056,-0.737 (inactive),-0.0947,-0.103,0.402,0.0769,0.0978,0.166,-0.354,-0.544
